Inconclusive results are not listed. Activity calls are given as the source filed them. Calls follow the shape of the dose curve; as a rule, active = well fitted cell-killing curve with a large enough effect; inconclusive = small, poorly fitted or top-dose-only effect, or effect the other way; inactive = flat fitted curve, though single readings scatter.
test system: CASKI; assay: Primary qHTS to identify gynecologic anti-cancer compounds using libraries of approved drugs and bioactive compounds (AID 1345084); details: Gynecologic cancer cell panel viability, ATPlite luminescence, 48 h; series mostly up to 57.5 µM; activity change, negative = cytotoxicity: at the top concentration; also: nearly all actives have a fitted effect of over 55% in size
How it was run: (§1)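 ATP-based viability (ATPlite), 1,000 cells/well, 16 h pre-incubation, 48 h compound at 37 C, 5% CO2, 15 min RT before read.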
% is scaled to controls: 0 for no effect and ±100 for the full control effect; potency is read from the fitted curve at half-maximal effect.

Compound	Potency	activity change, negative = cytotoxicity
COc1ccc(-c2ccc3c(N4CCOCC4)nc(N4CC(C)OC(C)C4)nc3n2)cc1CO (centres undefined)	1.12 µM (active)	–
CCn1c(=O)c(-c2ccn[nH]2)cc2c(C)nc(N)nc21	15.8 µM (active)	–
CC(C)(C)Nc1nc2cc(Cl)c(Cl)cc2nc1S(C)(=O)=O	35.5 µM (active)	–
CN(C)C1CCN(C(=O)c2ccc(NC(=O)Nc3ccc(-c4nc(N5CCOCC5)nc(N5CCOCC5)n4)cc3)cc2)CC1	0.282 µM (active)	–
CO[C@@H](C)Cn1c(=O)n(C)c2cnc3ccc(-c4cncc(C(C)(C)O)c4)cc3c21	5.01 µM (active)	–
CCCNc1ccc2ncc(-c3ccc4[nH]ncc4c3)n2n1	8.91 µM (active)	–
CN(C)c1nc(NC2CCC(NC(=O)c3ccc(F)c(F)c3)CC2)nc2ccccc12 (centres undefined)	–	-10% (inactive)
C=C1C(=O)O[C@@H]2[C@H]1CCC(C)=C1CCC(=O)O[C@]12C	–	-17.7% (inactive)
CCC(C)C(=O)OC1CC(O)C23C4OCC5(C(O)CC2C1(C)C(O)O4)C3C(=O)CC1(C)C(c2ccoc2)CC2OC215 (centres undefined)	–	-13.4% [at 25.3 µM] (inactive)

test system: Es-2; assay: as above; details: Gynecologic cancer cell panel viability, ATPlite luminescence, 48 h; series mostly up to 57.5 µM; activity change, negative = cytotoxicity: at the top concentration
How it was run: as §1

Compound	Potency	activity change, negative = cytotoxicity
COc1cccc(-c2cc(NCc3ccc4c(c3)OCO4)nc(N)n2)c1	1.41 µM (active)	–
COc1cc(C2c3cc4c(c(O)c3CC(CO)C2C(=O)O)OCO4)cc(OC)c1O (centres undefined)	3.55 µM (active)	–
CCOC(=O)Nc1cc(-c2ccc(C)c(NS(C)(=O)=O)c2)nn2c(C)nnc12	12.6 µM (active)	–
COc1cc(-c2ncn(/C=C\C(=O)OC(C)C)n2)cc(C(F)(F)F)c1	0.891 µM (active)	–
C#CC[C@H](c1nc2cc(Cl)ccc2c(=O)n1Nc1ccccc1)N(CCCN)C(=O)c1cccc(Cl)c1F	7.94 µM (active)	–
C=CC(=O)Nc1cccc(CN2C(=O)N(c3c(Cl)c(OC)cc(OC)c3Cl)Cc3cnc(NCCCCN(CC)CC)nc32)c1	–	12.2% (inactive)
N#CC(c1ccnc(OCc2ccc(CN3CCOCC3)cc2)n1)c1nc2ccccc2s1 (centres undefined)	–	-22.8% (inactive)
COc1cc(OC)c(/C=C/S(=O)(=O)Cc2ccc(OC)c(NCC(=O)O)c2)c(OC)c1	0.316 µM (active)	–
Nc1nccn2c(C3CCC(C(=O)O)CC3)nc(-c3cc4cccc(Cl)c4[nH]3)c12 (centres undefined)	28.2 µM (active)	–
C=C1C(OC(C)=O)CCC2(C)CC3(OC)OC(=O)C(C)=C3CC12 (centres undefined)	–	9.78% [at 38.5 µM] (inactive)
CC(Oc1ccc2[nH]nc(/C=C/c3cnn(CCO)c3)c2c1)c1c(Cl)cncc1Cl (centres undefined)	20 µM (active)	–
COc1cc2ncnc(Nc3cccc(O)c3)c2cc1OC	–	-24.4% (inactive)
C=CC(=O)Nc1cccc(Nc2nc(Nc3ccc(N4CCN(C(C)=O)CC4)cc3OC)ncc2C(F)(F)F)c1	–	-21.6% (inactive)
O=C(CSc1nc2c(c(=O)n1-c1ccccc1)SCC2)Nc1ccc(-c2ccccc2)cn1	0.224 µM (active)	–
CC(O)/C=C/C1(O)C2(C)COC1(C)CC(O)C2 (centres undefined)	–	-14.1% (inactive)
CCCCC1CCN(CCCC(=O)c2ccccc2C)CC1	–	-1.92% (inactive)

test system: HeLa; assay: as above; details: Gynecologic cancer cell panel viability, ATPlite luminescence, 48 h; series mostly up to 57.5 µM; activity change, negative = cytotoxicity: at the top concentration
How it was run: as §1

Compound	Potency	activity change, negative = cytotoxicity
CCn1c(=O)c(-c2ccn[nH]2)cc2c(C)nc(N)nc21	8.91 µM (active)	–
COc1cccc(-c2cc(NCc3ccc4c(c3)OCO4)nc(N)n2)c1	1 µM (active)	–
C[C@@H]1C[C@@H]2O[C@H]2/C=C\C=C\C(=O)Cc2c(Cl)c(O)cc(O)c2C(=O)O1	–	-22.2% [at 38.5 µM] (inactive)
CN(C)C1CCN(C(=O)c2ccc(NC(=O)Nc3ccc(-c4nc(N5CCOCC5)nc(N5CCOCC5)n4)cc3)cc2)CC1	0.562 µM (active)	–
C=C1C(=O)OC2C1CCC(=C)C1CC(OC(C)=O)C(=C)C12 (centres undefined)	–	-4.91% (inactive)
CO[C@@H](C)Cn1c(=O)n(C)c2cnc3ccc(-c4cncc(C(C)(C)O)c4)cc3c21	6.31 µM (active)	–
COc1cc(-c2ncn(/C=C\C(=O)OC(C)C)n2)cc(C(F)(F)F)c1	15.8 µM (active)	–
Cn1cc(S(=O)(=O)c2ccc(Cl)cc2)c2cccc(N3CCNCC3)c21	–	-17.3% (inactive)
C#CC[C@H](c1nc2cc(Cl)ccc2c(=O)n1Nc1ccccc1)N(CCCN)C(=O)c1cccc(Cl)c1F	3.16 µM (active)	–
COc1cc2c(cc1OC)[C@@H]1[C@H](O)[C@@H](OC)C=C3CCN(C2)[C@H]31	–	-14.5% [at 38.5 µM] (inactive)
CCCNc1ccc2ncc(-c3ccc4[nH]ncc4c3)n2n1	4.47 µM (active)	–
N#CC(c1ccnc(OCc2ccc(CN3CCOCC3)cc2)n1)c1nc2ccccc2s1 (centres undefined)	–	-24.3% (inactive)
COc1cc(OC)c(/C=C/S(=O)(=O)Cc2ccc(OC)c(NCC(=O)O)c2)c(OC)c1	0.251 µM (active)	–
C=C1C(OC(C)=O)CCC2(C)CC3(OC)OC(=O)C(C)=C3CC12 (centres undefined)	–	-1.09% [at 38.5 µM] (inactive)
C=C1C(=O)O[C@@H]2[C@H]1CCC(C)=C1CCC(=O)O[C@]12C	–	5.12% (inactive)
CC(C)C(CO)Nc1nc(Nc2cc(N)cc(Cl)c2)c2ncn(C(C)C)c2n1 (centres undefined)	25.1 µM (active)	–
CC(=O)O[C@H]1CC(C)(C)CC2[C@@]13[C@H](O)C[C@]1(C)[C@@]2(CCC2[C@@]4(C)CC[C@H](O[C@@H]5OC[C@H](O[C@@H]6O[C@H](CO)[C@@H](O)[C@H](O)[C@H]6O[C@@H]6OC[C@@H](O)[C@H](O)[C@H]6O)[C@H](O)[C@H]5O[C@@H]5O[C@H](CO)[C@@H](O)[C@H](O)[C@H]5O)C(C)(C)C4CC[C@]21C)O[C@@H]3O (some centres undefined)	–	-7.2% [at 11.6 µM] (inactive)
CC(Oc1ccc2[nH]nc(/C=C/c3cnn(CCO)c3)c2c1)c1c(Cl)cncc1Cl (centres undefined)	1.58 µM (active)	–
COc1cc2ncnc(Nc3cccc(O)c3)c2cc1OC	–	-16.2% (inactive)
O=C(CSc1nc2c(c(=O)n1-c1ccccc1)SCC2)Nc1ccc(-c2ccccc2)cn1	0.158 µM (active)	–
CC(=O)NC1=NN(C(C)=O)C(C)(c2ccccc2)S1 (centres undefined)	14.1 µM (active)	–
C[C@H]1[C@H](O)O[C@@H]2O[C@@]3(C)CC[C@H]4[C@H](C)CC[C@@H]1[C@@]24OO3	12.6 µM (active)	–
CCCCC1CCN(CCCC(=O)c2ccccc2C)CC1	–	-10% (inactive)
N#Cc1cnc2cnc(NCc3cccnc3)cc2c1Nc1ccc(F)c(Cl)c1	–	-24.9% (inactive)

Reference: PubChem BioAssay (NCATS)
